Our source for the z-score and corrected activity, negative = more killing values is PubChem BioAssay AID1508625 (Wald Lab, School of Medicine, Case Western Reserve …, 2021).

This experiment is described as follows: enhancers of NK cell killing of ovarian tumor cells, primary screen, imaging, OVCAR3, primary NK cells, calcein-AM imaging (AID 1508625).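 Note: compound given to NK cells 16 h before adding targets at 1.5 to 1 ratio.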 To be noted: OVCAR3 lysis by primary NK cells, at 5 µM; z-score: measured here: robust Z-score, single-point normalisation.
For `Cc1ccc(OCc2ccc([N+](=O)[O-])cc2)cc1C`, the z-score is -0.719 and the corrected activity, negative = more killing was -1.29%.
As for `Cc1ccc(C(=O)Nc2cccc3c2C(=O)c2ccccc2C3=O)o1`, the corrected activity, negative = more killing is -2.82% and the z-score was -1.16.
For `CC1=C(C)CC(C(=O)Nc2ccc(S(=O)(=O)N3CCOCC3)cc2)C(C(=O)O)C1` (stereo not drawn), the corrected activity, negative = more killing is -10.2% and the z-score is -3.17.
In the case of `O=C(CNC(=O)OCc1ccccc1)Oc1cc2oc(=O)c3c(c2cc1Cl)CCC3`, the corrected activity, negative = more killing is -2.23% and the z-score was -0.829.
The corresponding values for `OCCNCCCOc1ccccc1F` are -1.78% and -0.566.
`CC(C)C(NC(=O)C12CC3CC(CC(C3)C1)C2)C(=O)NC1=NCCS1` (stereo not drawn): the z-score was 0.711 and the corrected activity, negative = more killing was 1.64%.
In the case of `COc1ccc(C(=O)N2N=C(C(C)C)CC2(O)C(F)(F)F)cc1OC` (stereo not drawn), the z-score was -1.46 and the corrected activity, negative = more killing is -4.89%.
With `O=[N+]([O-])c1ccc2[nH]c3c(c2c1)CCCC3NC1Cc2ccccc2C1` (stereo not drawn), the z-score is 0.0259 and the corrected activity, negative = more killing was 0.0593%.
For `CC(C)NC(=O)CCNC(=O)Cn1cnc2sc3c(c2c1=O)CCCC3`, the corrected activity, negative = more killing was -6.97% and the z-score was -2.22.
In the case of `COc1ccccc1OCC(=O)N=Nc1c(O)[nH]c2c(C)cc(Br)cc12`, the z-score is -1.13 and the corrected activity, negative = more killing was -2.87%.
For `Cc1ccc(-c2coc3c(C)c4oc(=O)c5c(c4cc23)CCC5)cc1`, the z-score is -1.5 and the corrected activity, negative = more killing is -5.02%.
For `CCOc1ccc(C2C(=C(O)c3ccccc3)C(=O)C(=O)N2CCO)cc1` (stereo not drawn) the same measures were -0.996 and -2.61%.
Turning to `O=C1C(=Cc2cccc([N+](=O)[O-])c2)Sc2ccccc21`, the corrected activity, negative = more killing is -3.79% and the z-score was -1.61.
For `Cc1nnc(NC(=O)CSc2nc3c(c(=O)n2-c2ccccc2)SCC3)s1`, the z-score was -0.0912 and the corrected activity, negative = more killing was -0.367%.
`O=C1NC(=S)N(c2ccc(Cl)cc2)C(=O)C1=Cc1cc(Br)ccc1O`: the z-score was -1.85 and the corrected activity, negative = more killing was -3.58%.
For `Cc1oc2c(C)c3oc(=O)c(C)c(C)c3cc2c1-c1ccccc1`, the corrected activity, negative = more killing was -1.87% and the z-score is -0.558.
Consider `Cc1cc(C)cc(NC(=O)c2cc(S(=O)(=O)NC3CCCCC3)ccc2F)c1`, for which the z-score is -1.42 and the corrected activity, negative = more killing is -5.25%.
The corresponding values for `CCOc1ccc(C(=O)N2CCc3cc(OC)c(OC)cc3C2)cc1` are -0.852 and -2.29%.
For the molecule `CC(=O)c1cccc(NC(=O)COc2ccccc2C)c1`, the z-score was -0.9 and the corrected activity, negative = more killing is -1.74%.
`CCCNS(=O)(=O)c1ccc(F)c(C(=O)Nc2cc(C)ccc2OC)c1`: the corrected activity, negative = more killing is -6% and the z-score is -1.62.
With `Cc1cc(Br)c(O)c(C=NCCNC(=O)c2nonc2N)c1`, the corrected activity, negative = more killing is 0.42% and the z-score is 0.173.
For `CCN1CCN(C(=O)C2c3ccccc3C(=O)N(C)C2c2cccs2)CC1` (stereo not drawn) the same measures were -7.01% and -1.74.
As to `COc1ccccc1CN1CCN(C2CCN(Cc3ccccc3)CC2)CC1`, the corrected activity, negative = more killing was 0.136% and the z-score was 0.0605.
Consider `Cc1c(C(=O)NCc2cccs2)oc2ccc(S(=O)(=O)N3CCC(C)CC3)cc12`, for which the z-score was -1.84 and the corrected activity, negative = more killing was -7.39%.
Take `COc1ccc(OC)c(NC(=O)c2cc3c(=O)n4ccccc4nc3s2)c1`: the z-score is -1.95 and the corrected activity, negative = more killing was -6.86%.
For `O=C(NN=Cc1ccncc1)c1n[nH]c2c1CCC2` the same measures were -0.783 and -1.79%.
Take `COc1ccc(OC)c(CN2CCN(Cc3ccccc3[N+](=O)[O-])CC2)c1`: the z-score was -1.67 and the corrected activity, negative = more killing was -3.74%.
The corresponding values for `CCOC(=O)C1=C(N)OC2=C(C(=O)CC(C)(C)C2)C1c1ccccc1[N+](=O)[O-]` (stereo not drawn) are -0.587 and -1.89%.
As to `COc1cccc(C=Nn2c(C)nnc2C)c1OC`, the corrected activity, negative = more killing is -2.16% and the z-score is -0.942.
In the case of `O=C1CSc2ccc(S(=O)(=O)N3CCOCC3)cc2N1`, the corrected activity, negative = more killing was -4.98% and the z-score was -1.34.
Consider `O=C(NN=C1CCCCC1)C(=O)Nc1ccc(Cl)cc1`, for which the corrected activity, negative = more killing was -4.69% and the z-score was -1.99.
Turning to `Cc1ccc(C(=O)NC(=Cc2cccnc2)C(=O)Nc2ccc(I)cc2)cc1`, the z-score was -0.23 and the corrected activity, negative = more killing was -0.444%.
Take `Cc1nc2ccc3nc(NC(=O)c4cc([N+](=O)[O-])ccc4Cl)sc3c2s1`: the z-score is -0.528 and the corrected activity, negative = more killing is -2.51%.
The corresponding values for `CCCCN(C)C(=O)c1cc2c(=O)n3cccc(C)c3nc2s1` are -1.78 and -6.29%.
For `O=C1C2CCCCC2C(=O)N1c1cccc2ccccc12` (stereo not drawn) the same measures were -0.712 and -3.38%.
For the molecule `CCCCOc1ccc(CN2CCN3CCCC3C2C)cc1` (stereo not drawn), the z-score is -1.66 and the corrected activity, negative = more killing is -3.8%.
Take `Cc1cc2oc(=O)c3c(c2c2occ(-c4ccc(Br)cc4)c12)CCC3`: the corrected activity, negative = more killing was -4.94% and the z-score is -1.48.
In the case of `CC(=O)Nc1ncc(Br)cc1[N+](=O)[O-]`, the z-score was -0.391 and the corrected activity, negative = more killing was -1.26%.
Turning to `c1ccc(OCCCc2nc(-c3ccccn3)no2)cc1`, the z-score is -1.37 and the corrected activity, negative = more killing is -2.46%.
